What was measured:
[1] = molecular target: T1, Serine/threonine-protein kinase Nek9 (Homo sapiens) (UniProt Q8TD19); conditions: at 1 µM;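 note: each value is a mean percent inhibition of NEK9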
T1 sequence (whole entry): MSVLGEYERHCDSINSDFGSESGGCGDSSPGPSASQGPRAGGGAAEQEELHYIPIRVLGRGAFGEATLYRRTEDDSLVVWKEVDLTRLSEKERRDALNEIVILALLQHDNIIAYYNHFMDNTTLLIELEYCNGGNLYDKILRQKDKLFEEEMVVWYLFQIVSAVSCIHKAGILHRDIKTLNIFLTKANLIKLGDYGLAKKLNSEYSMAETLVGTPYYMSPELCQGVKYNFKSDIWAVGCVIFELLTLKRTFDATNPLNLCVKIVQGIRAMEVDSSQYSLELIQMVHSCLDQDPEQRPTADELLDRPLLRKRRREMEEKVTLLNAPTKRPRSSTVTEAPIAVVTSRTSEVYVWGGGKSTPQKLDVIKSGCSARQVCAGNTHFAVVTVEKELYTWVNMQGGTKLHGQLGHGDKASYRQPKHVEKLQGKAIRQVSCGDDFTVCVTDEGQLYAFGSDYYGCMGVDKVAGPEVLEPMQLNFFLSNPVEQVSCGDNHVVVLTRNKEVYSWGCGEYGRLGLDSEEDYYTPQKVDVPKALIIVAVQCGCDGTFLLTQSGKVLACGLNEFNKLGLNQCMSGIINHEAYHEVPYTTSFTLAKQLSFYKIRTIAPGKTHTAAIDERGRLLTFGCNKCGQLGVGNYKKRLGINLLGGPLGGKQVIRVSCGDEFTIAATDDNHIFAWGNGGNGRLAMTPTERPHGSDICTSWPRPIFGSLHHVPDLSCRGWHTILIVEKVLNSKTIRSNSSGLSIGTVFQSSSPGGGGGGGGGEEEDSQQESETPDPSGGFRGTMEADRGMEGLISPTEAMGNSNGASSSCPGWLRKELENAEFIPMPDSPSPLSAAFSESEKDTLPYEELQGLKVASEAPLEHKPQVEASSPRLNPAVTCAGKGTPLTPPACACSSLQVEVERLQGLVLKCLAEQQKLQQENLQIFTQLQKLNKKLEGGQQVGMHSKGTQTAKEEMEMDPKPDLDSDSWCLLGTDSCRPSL

[2] = molecular target: Serine/threonine-protein kinase PLK1 (Homo sapiens) (UniProt P53350); conditions: at 0.1 µM
[3] = molecular target: Serine/threonine-protein kinase PLK1 (Homo sapiens) (UniProt P53350); conditions: at 1 µM
[4] = molecular target: T2, Dual specificity protein kinase TTK (Homo sapiens) (UniProt P33981); conditions: at 0.1 µM
T2 sequence (whole entry): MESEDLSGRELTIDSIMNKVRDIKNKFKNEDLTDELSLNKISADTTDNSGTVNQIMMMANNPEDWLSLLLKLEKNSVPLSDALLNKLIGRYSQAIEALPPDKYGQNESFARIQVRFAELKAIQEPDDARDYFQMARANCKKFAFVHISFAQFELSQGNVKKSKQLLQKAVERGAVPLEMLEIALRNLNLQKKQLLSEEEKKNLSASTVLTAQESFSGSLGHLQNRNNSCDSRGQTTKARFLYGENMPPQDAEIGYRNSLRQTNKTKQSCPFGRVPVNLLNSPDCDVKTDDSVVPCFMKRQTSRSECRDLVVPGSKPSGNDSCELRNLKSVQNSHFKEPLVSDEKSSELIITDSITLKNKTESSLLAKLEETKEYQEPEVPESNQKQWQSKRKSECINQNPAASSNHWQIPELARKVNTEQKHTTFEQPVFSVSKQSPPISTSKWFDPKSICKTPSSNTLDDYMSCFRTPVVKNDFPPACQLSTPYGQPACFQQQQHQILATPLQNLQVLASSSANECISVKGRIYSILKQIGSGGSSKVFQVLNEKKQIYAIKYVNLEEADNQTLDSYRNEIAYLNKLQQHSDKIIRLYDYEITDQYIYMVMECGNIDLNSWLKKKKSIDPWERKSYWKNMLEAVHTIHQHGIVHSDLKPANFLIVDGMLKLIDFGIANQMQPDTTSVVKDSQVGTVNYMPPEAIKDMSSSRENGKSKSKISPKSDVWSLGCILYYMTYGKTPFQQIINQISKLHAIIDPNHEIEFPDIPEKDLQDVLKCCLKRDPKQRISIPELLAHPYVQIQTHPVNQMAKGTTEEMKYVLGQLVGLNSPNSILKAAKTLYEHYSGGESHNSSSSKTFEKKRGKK

[5] = tested on: T3, Receptor-type tyrosine-protein kinase FLT3 (Homo sapiens), P36888 [D835Y]; conditions: at 1 µM
T3 sequence (whole entry): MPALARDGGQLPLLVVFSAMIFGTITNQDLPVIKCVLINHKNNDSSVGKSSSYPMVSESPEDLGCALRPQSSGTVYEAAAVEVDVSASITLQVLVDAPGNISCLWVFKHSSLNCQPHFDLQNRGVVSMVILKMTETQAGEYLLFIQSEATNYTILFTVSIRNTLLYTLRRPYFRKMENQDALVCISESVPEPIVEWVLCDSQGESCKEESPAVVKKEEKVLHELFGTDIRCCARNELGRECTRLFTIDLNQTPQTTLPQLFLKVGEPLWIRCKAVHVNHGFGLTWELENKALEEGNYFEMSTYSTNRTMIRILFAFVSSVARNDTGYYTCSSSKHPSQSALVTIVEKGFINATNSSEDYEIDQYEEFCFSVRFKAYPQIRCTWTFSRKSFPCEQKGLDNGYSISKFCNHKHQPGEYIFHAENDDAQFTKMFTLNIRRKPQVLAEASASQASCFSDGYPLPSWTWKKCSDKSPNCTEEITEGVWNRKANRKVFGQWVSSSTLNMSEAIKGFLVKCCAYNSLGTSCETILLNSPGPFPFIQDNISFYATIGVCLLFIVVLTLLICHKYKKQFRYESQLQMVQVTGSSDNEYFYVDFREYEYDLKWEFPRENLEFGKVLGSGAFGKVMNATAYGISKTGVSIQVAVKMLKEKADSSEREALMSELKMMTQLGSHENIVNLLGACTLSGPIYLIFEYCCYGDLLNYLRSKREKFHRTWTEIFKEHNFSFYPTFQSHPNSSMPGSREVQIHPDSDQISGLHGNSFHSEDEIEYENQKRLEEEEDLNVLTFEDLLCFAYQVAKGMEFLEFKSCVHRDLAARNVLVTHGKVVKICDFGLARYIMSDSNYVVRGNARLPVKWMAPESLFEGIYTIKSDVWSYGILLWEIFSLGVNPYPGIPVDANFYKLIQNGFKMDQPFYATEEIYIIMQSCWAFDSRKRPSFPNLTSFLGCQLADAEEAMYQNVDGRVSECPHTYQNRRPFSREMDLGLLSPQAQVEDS

[6] = molecular target: Vascular endothelial growth factor receptor 3 (Homo sapiens) (UniProt P35916); conditions: at 1 µM
[7] = molecular target: Macrophage colony-stimulating factor 1 receptor (Homo sapiens) (UniProt P07333); conditions: at 0.1 µM
[8] = molecular target: Macrophage colony-stimulating factor 1 receptor (Homo sapiens) (UniProt P07333); conditions: at 1 µM
[9] = molecular target: Tyrosine-protein kinase Fyn (Homo sapiens) (UniProt P06241); conditions: at 0.1 µM
[10] = molecular target: Tyrosine-protein kinase Fyn (Homo sapiens) (UniProt P06241); conditions: at 1 µM
[11] = molecular target: Tyrosine-protein kinase HCK (Homo sapiens) (UniProt P08631); conditions: at 0.1 µM
[12] = molecular target: Tyrosine-protein kinase HCK (Homo sapiens) (UniProt P08631); conditions: at 1 µM
[13] = molecular target: Insulin-like growth factor 1 receptor (Homo sapiens) (UniProt P08069); conditions: at 1 µM
[14] = molecular target: Insulin receptor (Homo sapiens) (UniProt P06213); conditions: at 0.1 µM
[15] = molecular target: Insulin receptor (Homo sapiens) (UniProt P06213); conditions: at 1 µM
[16] = molecular target: Insulin receptor-related protein (Homo sapiens) (UniProt P14616); conditions: at 0.1 µM
[17] = molecular target: Insulin receptor-related protein (Homo sapiens) (UniProt P14616); conditions: at 1 µM
[18] = molecular target: T4, Tyrosine-protein kinase ITK/TSK (Homo sapiens) (UniProt Q08881); conditions: at 0.1 µM;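 note: mean percent inhibition of ITK from the GSK PKIS screen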
T4 sequence (whole entry): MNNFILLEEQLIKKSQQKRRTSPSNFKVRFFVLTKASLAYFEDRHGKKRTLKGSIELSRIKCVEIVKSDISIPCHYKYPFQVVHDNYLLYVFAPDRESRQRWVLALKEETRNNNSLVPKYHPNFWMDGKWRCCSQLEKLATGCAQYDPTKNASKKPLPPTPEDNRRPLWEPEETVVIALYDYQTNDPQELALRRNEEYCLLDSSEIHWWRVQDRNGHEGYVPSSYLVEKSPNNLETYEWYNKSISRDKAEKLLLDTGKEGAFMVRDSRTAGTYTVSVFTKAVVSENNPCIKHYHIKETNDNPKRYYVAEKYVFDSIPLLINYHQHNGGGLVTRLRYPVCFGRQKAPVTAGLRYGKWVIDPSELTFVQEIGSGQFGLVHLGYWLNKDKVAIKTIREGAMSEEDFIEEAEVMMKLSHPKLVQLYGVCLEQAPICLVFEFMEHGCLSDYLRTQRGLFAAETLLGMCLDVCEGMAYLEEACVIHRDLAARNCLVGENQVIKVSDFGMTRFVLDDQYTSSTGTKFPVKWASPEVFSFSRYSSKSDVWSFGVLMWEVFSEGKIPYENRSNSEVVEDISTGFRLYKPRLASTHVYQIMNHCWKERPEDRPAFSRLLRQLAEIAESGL

[19] = molecular target: Vascular endothelial growth factor receptor 3 (Homo sapiens) (UniProt P35916); conditions: at 0.1 µM
[20] = molecular target: Insulin-like growth factor 1 receptor (Homo sapiens) (UniProt P08069); conditions: at 0.1 µM

Chain of Vascular endothelial growth factor receptor 3 (Homo sapiens) (P35916 whole entry): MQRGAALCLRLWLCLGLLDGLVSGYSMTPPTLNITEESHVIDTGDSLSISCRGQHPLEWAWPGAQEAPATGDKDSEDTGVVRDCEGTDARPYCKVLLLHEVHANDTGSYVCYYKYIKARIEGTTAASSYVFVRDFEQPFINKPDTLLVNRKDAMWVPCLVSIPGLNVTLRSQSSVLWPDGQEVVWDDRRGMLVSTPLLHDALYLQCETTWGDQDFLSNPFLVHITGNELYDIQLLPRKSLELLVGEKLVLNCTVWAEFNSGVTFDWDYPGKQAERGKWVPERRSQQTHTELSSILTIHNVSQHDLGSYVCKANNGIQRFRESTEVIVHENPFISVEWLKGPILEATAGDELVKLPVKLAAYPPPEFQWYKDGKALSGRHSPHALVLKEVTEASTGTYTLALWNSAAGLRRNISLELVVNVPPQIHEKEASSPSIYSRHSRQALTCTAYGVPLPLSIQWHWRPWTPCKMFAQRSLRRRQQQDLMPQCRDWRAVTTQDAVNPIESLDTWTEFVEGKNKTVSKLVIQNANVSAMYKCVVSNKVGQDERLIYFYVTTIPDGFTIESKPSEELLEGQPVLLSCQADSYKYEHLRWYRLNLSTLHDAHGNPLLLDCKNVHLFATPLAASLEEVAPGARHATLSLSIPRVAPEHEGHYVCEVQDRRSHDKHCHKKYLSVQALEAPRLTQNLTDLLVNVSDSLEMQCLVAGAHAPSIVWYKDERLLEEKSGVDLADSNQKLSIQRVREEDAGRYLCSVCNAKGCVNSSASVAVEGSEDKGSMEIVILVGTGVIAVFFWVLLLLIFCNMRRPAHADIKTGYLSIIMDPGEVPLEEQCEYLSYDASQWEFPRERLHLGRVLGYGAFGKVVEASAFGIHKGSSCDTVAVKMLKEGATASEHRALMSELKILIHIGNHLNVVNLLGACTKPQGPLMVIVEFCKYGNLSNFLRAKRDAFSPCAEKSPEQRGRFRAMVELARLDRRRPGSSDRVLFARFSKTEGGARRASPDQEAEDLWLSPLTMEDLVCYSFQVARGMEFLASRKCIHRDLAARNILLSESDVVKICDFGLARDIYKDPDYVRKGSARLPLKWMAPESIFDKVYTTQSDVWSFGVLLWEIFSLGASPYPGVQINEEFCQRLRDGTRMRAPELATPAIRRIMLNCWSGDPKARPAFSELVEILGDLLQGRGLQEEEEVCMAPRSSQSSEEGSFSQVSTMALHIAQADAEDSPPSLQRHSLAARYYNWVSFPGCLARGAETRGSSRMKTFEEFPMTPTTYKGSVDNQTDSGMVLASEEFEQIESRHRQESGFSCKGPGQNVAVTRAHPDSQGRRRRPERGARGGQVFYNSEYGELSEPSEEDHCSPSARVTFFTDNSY
Chain of Insulin receptor-related protein (Homo sapiens) (P14616 27-742 limits assumed): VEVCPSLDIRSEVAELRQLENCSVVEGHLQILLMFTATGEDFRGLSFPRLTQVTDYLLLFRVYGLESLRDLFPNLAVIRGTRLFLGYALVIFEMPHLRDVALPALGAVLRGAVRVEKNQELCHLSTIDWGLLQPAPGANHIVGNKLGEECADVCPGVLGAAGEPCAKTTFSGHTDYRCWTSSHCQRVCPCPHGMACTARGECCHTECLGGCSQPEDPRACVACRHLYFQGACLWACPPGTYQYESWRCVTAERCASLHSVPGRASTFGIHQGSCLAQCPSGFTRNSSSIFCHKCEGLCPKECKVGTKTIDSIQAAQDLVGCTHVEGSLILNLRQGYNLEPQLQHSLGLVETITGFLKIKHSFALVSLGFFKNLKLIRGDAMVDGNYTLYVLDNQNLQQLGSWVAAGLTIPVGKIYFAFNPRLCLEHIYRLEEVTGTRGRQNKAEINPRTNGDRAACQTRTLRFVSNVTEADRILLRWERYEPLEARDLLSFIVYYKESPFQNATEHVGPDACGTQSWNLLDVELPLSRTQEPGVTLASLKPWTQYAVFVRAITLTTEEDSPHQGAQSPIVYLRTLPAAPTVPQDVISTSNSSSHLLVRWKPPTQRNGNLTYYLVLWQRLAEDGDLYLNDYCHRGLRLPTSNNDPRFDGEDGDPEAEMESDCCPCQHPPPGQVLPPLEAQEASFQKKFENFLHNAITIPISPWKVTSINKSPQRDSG
Chain of Insulin receptor-related protein (Homo sapiens) (P14616 747-1297 limits assumed): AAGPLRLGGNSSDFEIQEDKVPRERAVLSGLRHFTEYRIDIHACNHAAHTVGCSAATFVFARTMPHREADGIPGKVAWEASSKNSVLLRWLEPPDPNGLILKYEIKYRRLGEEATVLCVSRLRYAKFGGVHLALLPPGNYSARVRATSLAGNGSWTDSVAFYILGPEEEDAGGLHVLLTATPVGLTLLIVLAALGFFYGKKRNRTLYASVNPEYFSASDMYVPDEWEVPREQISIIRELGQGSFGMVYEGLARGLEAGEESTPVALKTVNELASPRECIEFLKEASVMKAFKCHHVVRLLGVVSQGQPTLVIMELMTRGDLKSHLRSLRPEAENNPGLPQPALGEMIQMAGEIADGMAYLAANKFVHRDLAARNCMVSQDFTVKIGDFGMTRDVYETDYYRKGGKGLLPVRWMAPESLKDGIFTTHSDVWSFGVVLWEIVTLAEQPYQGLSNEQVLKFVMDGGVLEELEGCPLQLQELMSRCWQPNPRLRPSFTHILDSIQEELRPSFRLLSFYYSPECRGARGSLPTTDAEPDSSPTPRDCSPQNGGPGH
Chain of Tyrosine-protein kinase Fyn (Homo sapiens) (P06241 2-537 limits assumed): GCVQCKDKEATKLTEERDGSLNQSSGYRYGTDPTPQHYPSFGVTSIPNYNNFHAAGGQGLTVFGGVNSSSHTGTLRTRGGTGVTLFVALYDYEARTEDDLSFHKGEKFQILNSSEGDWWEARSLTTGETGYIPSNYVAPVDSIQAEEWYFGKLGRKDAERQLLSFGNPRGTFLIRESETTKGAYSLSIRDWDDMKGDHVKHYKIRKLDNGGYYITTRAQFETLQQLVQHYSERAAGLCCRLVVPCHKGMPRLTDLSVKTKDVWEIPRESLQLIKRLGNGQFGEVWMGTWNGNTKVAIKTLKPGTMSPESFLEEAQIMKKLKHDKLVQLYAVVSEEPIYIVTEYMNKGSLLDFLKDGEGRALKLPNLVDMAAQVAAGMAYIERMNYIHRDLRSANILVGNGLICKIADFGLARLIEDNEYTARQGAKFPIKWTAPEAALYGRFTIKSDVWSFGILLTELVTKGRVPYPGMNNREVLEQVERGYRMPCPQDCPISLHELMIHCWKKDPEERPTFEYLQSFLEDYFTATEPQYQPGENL
Chain of Insulin-like growth factor 1 receptor (Homo sapiens) (P08069 31-736 limits assumed): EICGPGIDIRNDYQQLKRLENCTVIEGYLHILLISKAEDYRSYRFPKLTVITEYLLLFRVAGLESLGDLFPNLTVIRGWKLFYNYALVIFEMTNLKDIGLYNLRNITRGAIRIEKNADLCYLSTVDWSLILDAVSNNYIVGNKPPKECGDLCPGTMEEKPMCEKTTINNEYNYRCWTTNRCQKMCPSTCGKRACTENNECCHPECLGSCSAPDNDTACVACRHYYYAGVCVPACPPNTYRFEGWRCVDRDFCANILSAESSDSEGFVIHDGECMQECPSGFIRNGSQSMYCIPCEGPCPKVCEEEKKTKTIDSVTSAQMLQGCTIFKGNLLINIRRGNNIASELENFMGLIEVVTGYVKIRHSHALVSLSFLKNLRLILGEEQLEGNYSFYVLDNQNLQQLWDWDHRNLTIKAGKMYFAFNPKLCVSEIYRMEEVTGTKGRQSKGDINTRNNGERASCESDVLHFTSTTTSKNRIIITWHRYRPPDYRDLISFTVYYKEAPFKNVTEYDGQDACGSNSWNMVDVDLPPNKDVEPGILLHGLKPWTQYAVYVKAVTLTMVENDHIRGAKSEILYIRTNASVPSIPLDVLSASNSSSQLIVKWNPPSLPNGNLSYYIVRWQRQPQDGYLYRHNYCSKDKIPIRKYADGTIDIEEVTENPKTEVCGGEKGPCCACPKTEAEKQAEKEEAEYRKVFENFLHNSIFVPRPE
Chain of Insulin-like growth factor 1 receptor (Homo sapiens) (P08069 741-1367 limits assumed): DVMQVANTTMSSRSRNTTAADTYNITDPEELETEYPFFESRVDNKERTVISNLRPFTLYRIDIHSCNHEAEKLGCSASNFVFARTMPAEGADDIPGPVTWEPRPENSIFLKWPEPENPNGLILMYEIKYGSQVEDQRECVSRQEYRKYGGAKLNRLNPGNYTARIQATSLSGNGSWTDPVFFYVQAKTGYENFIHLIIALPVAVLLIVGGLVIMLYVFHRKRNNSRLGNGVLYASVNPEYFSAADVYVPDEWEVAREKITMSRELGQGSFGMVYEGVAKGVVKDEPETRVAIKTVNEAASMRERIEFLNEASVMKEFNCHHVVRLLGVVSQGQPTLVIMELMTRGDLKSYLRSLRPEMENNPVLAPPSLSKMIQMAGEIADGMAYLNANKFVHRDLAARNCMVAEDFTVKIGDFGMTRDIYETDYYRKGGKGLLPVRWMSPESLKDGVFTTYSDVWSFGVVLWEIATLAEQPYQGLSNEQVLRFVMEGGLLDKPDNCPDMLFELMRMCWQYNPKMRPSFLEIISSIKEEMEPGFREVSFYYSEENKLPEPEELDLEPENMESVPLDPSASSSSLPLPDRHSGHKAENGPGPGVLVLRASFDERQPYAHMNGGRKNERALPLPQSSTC
Chain of Tyrosine-protein kinase HCK (Homo sapiens) (P08631 2-526 limits assumed): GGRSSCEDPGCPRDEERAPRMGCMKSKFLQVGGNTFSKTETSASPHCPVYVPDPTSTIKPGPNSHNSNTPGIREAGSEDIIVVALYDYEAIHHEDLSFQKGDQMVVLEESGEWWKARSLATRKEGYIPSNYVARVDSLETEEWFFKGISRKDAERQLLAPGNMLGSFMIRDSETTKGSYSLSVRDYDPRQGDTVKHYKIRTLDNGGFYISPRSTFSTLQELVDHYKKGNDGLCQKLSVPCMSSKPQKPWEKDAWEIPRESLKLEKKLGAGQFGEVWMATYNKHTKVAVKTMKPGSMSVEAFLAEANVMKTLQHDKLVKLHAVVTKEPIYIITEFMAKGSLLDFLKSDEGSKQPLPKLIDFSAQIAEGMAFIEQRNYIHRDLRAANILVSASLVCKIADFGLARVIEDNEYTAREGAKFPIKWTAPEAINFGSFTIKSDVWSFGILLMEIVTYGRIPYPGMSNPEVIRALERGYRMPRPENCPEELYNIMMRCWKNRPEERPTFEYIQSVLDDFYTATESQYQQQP

Compound: COc1cccc(-n2cnc3c(N/N=C/c4ccncc4)ncnc32)c1
- inhibition [1]: 5.21%
- inhibition [2]: -1.9%
- inhibition [3]: -0.54%
- inhibition [4]: 0.25%
- inhibition [5]: 9.6%
- inhibition [6]: -4.88%
- inhibition [7]: 4.43%
- inhibition [8]: 24.9%
- inhibition [9]: -0.06%
- inhibition [10]: 25.6%
- inhibition [11]: 0.9%
- inhibition [12]: 16.3%
- inhibition [13]: -8.19%
- inhibition [14]: -2.78%
- inhibition [15]: -4.12%
- inhibition [16]: 1%
- inhibition [17]: 0.57%
- inhibition [18]: -2.76%

Compound: C#Cc1cccc(Nc2ncnc3ccc(OCCCCNCCS(C)(=O)=O)cc23)c1
- inhibition [1]: 10.2%
- inhibition [2]: 2.94%
- inhibition [3]: 2.68%
- inhibition [4]: 9.49%
- inhibition [5]: 1.41%
- inhibition [19]: -5.89%
- inhibition [7]: 4.11%
- inhibition [8]: 2.93%
- inhibition [9]: -1.92%
- inhibition [10]: 2.18%
- inhibition [11]: 11.1%
- inhibition [12]: 20.5%
- inhibition [20]: -0.58%
- inhibition [13]: -2.48%
- inhibition [14]: 8.82%
- inhibition [15]: 4.34%
- inhibition [16]: 2.65%
- inhibition [17]: 2.49%
- inhibition [18]: -1.95%

Compound: Fc1ccc(-c2ncn(C3CCNCC3)c2-c2ccnc(Oc3ccc(F)c(F)c3)n2)cc1
- inhibition [1]: 6.01%
- inhibition [2]: 3.45%
- inhibition [3]: 2.6%
- inhibition [4]: 10.3%
- inhibition [5]: -6.12%
- inhibition [19]: -4.95%
- inhibition [6]: -7.54%
- inhibition [7]: 1.11%
- inhibition [8]: 7.56%
- inhibition [9]: -4.18%
- inhibition [10]: -4.44%
- inhibition [11]: 5.11%
- inhibition [12]: 4.68%
- inhibition [13]: -4.9%
- inhibition [14]: -2.06%
- inhibition [15]: 0.24%
- inhibition [16]: 3.04%
- inhibition [17]: 2.75%
- inhibition [18]: -3.95%

Compound: c1ccc(-c2n[nH]cc2-c2ccnc(-c3ccc(OCCN4CCOCC4)cc3)c2)nc1
- inhibition [2]: -1.38%
- inhibition [3]: -1.28%
- inhibition [4]: -2.01%
- inhibition [5]: 1.73%
- inhibition [19]: -0.95%
- inhibition [6]: 8.44%
- inhibition [7]: 2.4%
- inhibition [8]: 8.98%
- inhibition [9]: -0.84%
- inhibition [10]: 4.24%
- inhibition [11]: 1.69%
- inhibition [12]: 4.55%
- inhibition [20]: -2.45%
- inhibition [13]: -2.14%
- inhibition [14]: -2.85%
- inhibition [15]: -1.85%
- inhibition [16]: -0.78%
- inhibition [17]: -0.34%
- inhibition [18]: 5.52%

Compound: Fc1ccc(-c2c(-c3ccncc3)nc3n2CCS3)cc1
- inhibition [1]: 4.81%
- inhibition [2]: 2.99%
- inhibition [3]: 2.94%
- inhibition [4]: 5.74%
- inhibition [5]: -4.22%
- inhibition [19]: -5.59%
- inhibition [7]: 1.54%
- inhibition [8]: 1.37%
- inhibition [9]: -3.03%
- inhibition [10]: 0.5%
- inhibition [11]: 2.36%
- inhibition [12]: 4.87%
- inhibition [20]: -4.27%
- inhibition [13]: -5.03%
- inhibition [14]: 5.99%
- inhibition [15]: 6.13%
- inhibition [16]: 0.59%
- inhibition [17]: 0.48%
- inhibition [18]: -2.9%

Compound: COc1ccc2cc(-c3c(-c4ccncc4)nc(-c4ccc([S+](C)[O-])cc4C)n3C)ccc2c1 (stereo not given)
- inhibition [1]: -2.02%
- inhibition [2]: -0.27%
- inhibition [3]: -0.2%
- inhibition [4]: -1.41%
- inhibition [5]: 4.56%
- inhibition [19]: 2.68%
- inhibition [6]: 9.41%
- inhibition [9]: 1.51%
- inhibition [10]: 1.8%
- inhibition [11]: -0.56%
- inhibition [12]: 4.6%
- inhibition [20]: 0.87%
- inhibition [13]: 1.27%
- inhibition [14]: 0.15%
- inhibition [15]: 2.57%
- inhibition [16]: -0.96%
- inhibition [17]: 1.18%
- inhibition [18]: 0.02%

Compound: CN1CCN(CCCNc2nc3ccc(Oc4ccc(NC(=O)Nc5cc(C(F)(F)F)ccc5F)cc4)cc3[nH]2)CC1
- inhibition [1]: -1.83%
- inhibition [2]: 1.78%
- inhibition [3]: 0.98%
- inhibition [4]: 1.87%
- inhibition [5]: 1.66%
- inhibition [6]: -0.49%
- inhibition [7]: 3.57%
- inhibition [8]: 17.3%
- inhibition [9]: -4.47%
- inhibition [10]: -1.88%
- inhibition [11]: 4.66%
- inhibition [12]: 9.14%
- inhibition [20]: -9.82%
- inhibition [13]: -7.78%
- inhibition [14]: -3.22%
- inhibition [16]: 1.22%
- inhibition [17]: 0.55%
- inhibition [18]: -2.06%

— ChEMBL document CHEMBL1961873, “Compounds: GSK PKIS; Assays: Nanosyn kinase panel” (2012)
